Source: PubChem (The Scripps Research Institute Molecular Screening Center)
PLCb3 inh: human PLC-beta3 inhibitors, primary screen, biochemical, fluorescence. 1-phosphatidylinositol 4,5-bisphosphate phosphodiesterase beta-3 (Homo sapiens), Q01970. Purified PLC-beta3, fluorogenic substrate. inhibition, % at 12.2 µM. 0.18% of 370,000 active. AID 720704, 2013; in the data active = inhibition above about 11%;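 note: 0% = median of compound wells on plate and 100% = full blocker control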
MsrA inhibitor: bovine MsrA enzyme inhibitors, primary screen, biochemical, absorbance, HTS; Methionine sulfoxide reductase A (Bos taurus); purified bovine MsrA, absorbance read-out; inhibition, % at 15.5 µM; 0.75% of 360,000 active;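 note: 0% = vehicle wells with enzyme and 100% = reference inhibitor wells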
PLCg1 inh: PLC-gamma1 enzyme inhibitors, primary screen, biochemical, fluorescence, purified enzyme; fluorogenic substrate; 0.84% of 370,000 active; AID 720700, 2013; inhibition, % at 12.2 µM; 1-phosphatidylinositol 4,5-bisphosphate phosphodiesterase gamma-1 (Homo sapiens), P19174; in the data active = inhibition above about 9.5%
bovine MsrA act: bovine MsrA enzyme activators, primary screen, biochemical, absorbance, HTS; 0.3% of 360,000 active; Methionine sulfoxide reductase A (Bos taurus); AID 602163, 2012; activation, % at 10.6 µM; purified bovine MsrA, absorbance read-out; in the data active = activation above about 7.5%;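 note: 0% = vehicle and 100% = reference activator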
MsrA conf: bovine MsrA inhibitors, retest, confirmation, biochemical, absorbance, HTS. shares compounds with MsrA inhibitor. purified bovine MsrA, absorbance read-out. inhibition, % at 15.5 µM. AID 651822, 2012. 41% of 2,300 active;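 note: coupled to thioredoxin reductase with NADPH and selenocystamine and DMSO as substrate; 0% = vehicle only and 100% = full effect of reference inhibitor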
An asterisk follows results filed as active; i = inactive; · = not tested or not shown. Rows were chosen to be rich in hits. Some 1.9% of all compounds tested hit in one or more screens of this group. Cut-off read from the data, not from the text of the source, unless noted: active = inhibition above about 4.5%; inactive = the rest.

SMILES	PLCb3 inh	MsrA inhibitor	PLCg1 inh	bovine MsrA act	MsrA conf
O=C1OC(c2ccccc2)=N/C1=C\N1CCCCC1	-6	5.7*	8	-2	6.9*
O=C(O)CCNC(=O)/C(=C\C=C\c1ccccc1)NC(=O)c1ccccc1	-9	6.8*	0	-6	4
COC(=O)C[C@@H]1C=C[C@@H](NS(=O)(=O)c2ccccc2OC)[C@@H](CO)O1	2	0	1	·	·
Cc1ccc[n+](-c2[nH]c(=O)sc2/C=N/N=C(\[O-])c2cccnc2)c1	1	4	6	3	·
COC(=O)C(C)Sc1ncnc2c1nnn2-c1ccc(F)cc1 (stereo unspecified)	-4	0	4	3	·
CCCc1cc(=O)oc2c3c(cc(OCC(=O)N4CCC(C(=O)O)CC4)c12)OC(C)(C)CC3	i	5.0*	i	-3	1
O=C(Nc1ccc(C(=O)O)cc1)/C(=C\c1ccco1)NC(=O)c1ccc(Br)cc1	-81	5.1*	-55	-5	3
Cc1[nH]n(-c2ccc(Cl)cc2)c(=O)c1C(=O)c1ccccc1	1	7.3*	1	-3	0
CC(/C=C/c1ccc2c(c1)OCO2)=N/NC(=O)c1ccncc1	-32	5.6*	-21	-7	8.6*
CN=c1sc2c(n1C)C(=O)c1ccccc1C2=O	4	9.7*	5	6	7.0*
COC(=O)C1CN(Cc2ccc(F)cc2)CCS(=O)(=O)N1Cc1ccccc1 (stereo unspecified)	6	·	5	·	·
COc1cc(-c2nc3ccccn3c2/N=C/c2cc(OC)c(O)cc2Cl)ccc1O	-198	4.7*	-177	-5	3
Cn1c(=O)n(C)c2cc(/C=N/NC(N)=S)ccc21	0	5.5*	3	-8	4.8*
Cc1ccc(C(=O)NC2CCCCN(Cc3cccc(F)c3)C2=O)cc1 (stereo unspecified)	7	·	3	·	·
C[C@@H]1COC(=O)[C@H](CC(=O)OC(C)(C)C)C/C=C\C[C@@H](CC(=O)NCCO)C(=O)N1	1	3	-1	-14	·
CC(C)n1c(SCC(=O)Nc2ccccc2)nc2c1c(=O)[nH]c(=O)n2C	-8	-1	3	-4	·
O=C(N/N=C/C(Br)=C/c1ccccc1)c1cnccn1	-16	6.3*	-6	-6	4.6*
N#Cc1cnn(-c2cc(Cl)ccc2Cl)c1N	-7	0	-2	-7	·
O=C1Nc2c(Cl)cc(Cl)cc2C12Nc1ccccc1S2 (stereo unspecified)	-305	-1	-233	·	·
COC(=O)[C@]12CCCCC=C1N(Cc1ccc(OC)cc1)C(=O)[C@@H]2CC(=O)N1CCOCC1	0	·	0	·	·
O=S(=O)(c1ccc(C(F)(F)F)cc1)N1CCCc2nc(-c3ccccc3)ccc21	1	0	-2	·	·
CC(C)C[C@H]1COc2cc(NCc3ccc(Cl)c(Cl)c3)ccc2S(=O)(=O)N1	0	0	3	·	·
CSc1nc(=O)[nH]nc1Sc1ccccc1	1	0	0	-3	·
COC(=O)C1=C(C)N(Cc2cccc(C(F)(F)F)c2)C(=NCc2ccc3c(c2)OCO3)NC1CCc1ccccc1 (stereo unspecified)	-5	1	0	·	·
C[C@@H]1CCCCO[C@@H](CN(C)C(=O)NC2CCCCC2)[C@@H](C)CN([C@H](C)CO)C(=O)c2cc(N(C)C)ccc2O1	-34	0	-24	·	·
SMILES	PLCb3 inh	MsrA inhibitor	PLCg1 inh	bovine MsrA act	MsrA conf
C[C@@H]1CN([C@@H](C)CO)C(=O)CCCn2cc(nn2)CO[C@H]1CN(C)C(=O)Nc1ccccc1F	-8	1	3	·	·
CN(C)C1=NC(=O)/C(=C\c2ccccc2)S1	-1	6.5*	0	-2	3
COc1cc(C(=O)N/N=C/c2sccc2C)cc(OC)c1OC	-7	5.1*	2	-2	4
O=C(O)c1cccn2c(=O)c3ccccc3nc12	-244	4.7*	-206	-5	4
CCCCCc1c(-c2cccc(F)c2)ncn1CCc1ccccc1OC	2	2	3	-2	·
CCc1nc(Nc2ccncc2)c2oc3ccccc3c2n1	-37	4.7*	-22	-4	4
CN1C(=O)C(c2cn(C)c3ccccc23)(c2cn(C)c3ccccc23)c2cc(F)ccc21	-1	0	2	·	·
COc1cc(C)c(/C=C/C(C)=C/C=C/C(C)=C/C(=O)O)c(C)c1C	-11	4.7*	-8	-7	4
COC(=O)[C@H](Cc1ccccc1)NP(=O)(OC)[C@@H](C)NC(=O)OCc1ccccc1 (stereo partly specified)	4	·	-1	·	·
COc1ccc(/C=N/NC(=S)Nc2c(C)n(C)n(-c3ccccc3)c2=O)cc1OC	-3	5.2*	3	1	4
O=C(N/N=C/c1ccc([N+](=O)[O-])cc1)c1cccs1	-5	5.4*	0	-4	5.0*
CCc1cc2c(=O)n(CC(C)C)cnc2s1	2	-1	0	-4	·
CNC(=S)N1N=C(c2ccc(Br)cc2)CC1c1ccc(OC)cc1 (stereo unspecified)	1	5.7*	-3	-5	3
N#C/C(=C/c1cccnc1)c1ccccc1	3	6.5*	3	-3	3
CCOC(=O)CC[C@@H]1CC[C@]2(CCCN(S(=O)(=O)C3CCCCC3)C2)O1	3	·	3	·	·
CCOC(=O)C1CSCCS(=O)(=O)N1Cc1cc(F)ccc1Br (stereo unspecified)	0	1	-2	·	·
COc1ccc(/C=N/n2c(C3CCCCC3)n[nH]c2=S)c(OC)c1	-5	8.8*	1	1	8.6*
COC(=O)[C@]12C[C@H](CC(=O)N3CCCC3)C(=O)N(Cc3ccc4c(c3)OCO4)C1=C[C@H](COCc1ccccc1)O[C@@H]2C	2	1	0	·	·
CN(Cc1ccccc1)c1ncc(C=O)s1	3	7.5*	3	-6	5.8*
N#C/C(=C/c1cccs1)c1ccccn1	-9	5.1*	-2	-5	5.4*
Cc1cccc(C(=O)Nc2ccc(C(=O)N/N=C/c3ccc(C)o3)cc2)c1	-30	6.4*	-19	-12	4
O=C(CNc1ccccc1N1CCCC1=O)Nc1cc(C(F)(F)F)ccc1-n1cncn1	-4	-2	1	-5	·
CNC(=S)N/N=C(\C)c1ccc2c(c1)OCO2	-6	2	0	-6	·
c1ccc(-c2nc3nc4ccccc4nc3n2CC2CCCO2)cc1 (stereo unspecified)	-278	5.2*	-213	-5	5.2*
CC1CC(C(F)(F)F)n2ncc(C(=O)O)c2N1 (stereo unspecified)	2	0	3	-2	·
Cc1cc[n+](-c2[nH]c(=O)sc2/C=N/N=C(\[O-])c2ccccc2)cc1C	-2	4.7*	-2	-3	2
COc1cc(NC(=O)Cn2cnc3c(nc4n3CCCCC4)c2=O)cc(OC)c1OC	-4	0	5	-2	·
Nc1[nH]c(N=NC(=O)c2ccccc2)c2ccccc12	3	-1	-1	-8	·
